These results are taken from PubChem BioAssay (NCI).

This is part of a sample that, as a whole, favours compounds with a hit. Of some 83,000 tested, about 20% had one in any assay.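 Compound tested at a single concentration for 48 hours in 96-well plates; a percent growth value below 10 was scored as active.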 Unmarked numbers belong to inactive results. The source made the active and inactive calls.

Some test systems named below: DU-145 prostate; K-562 leukemia; MALME-3M melanoma; MDA-MB-231 breast; RXF 393 renal; SF-268 CNS; SF-295 CNS; SF-539 CNS; UACC-257 melanoma; M14 melanoma.
Test in all cases: NCI-60 one-dose screen, 48 h (100 = growth as untreated, 0 = no growth, -100 = all killed)
Holding throughout (conditions): 10 µM unless noted

Take `C1CCc2onc(-c3noc4c3CCCCC4)c2CC1`: the growth was 118% in the experiment on DU-145 prostate; 103% in the experiment on K-562 leukemia; 106% with MALME-3M melanoma; 114% with MDA-MB-231 breast; 139% in the experiment on RXF 393 renal; 92.9% in the experiment on SF-268 CNS. The growth was 99.5% in the experiment with SF-295 CNS, 104% in the experiment on SF-539 CNS, 107% with UACC-257 melanoma and 112% with M14 melanoma.

As for `CCOC(=O)c1cc(C)[nH]c(=O)c1C#N`, the growth in the experiment with DU-145 prostate was 113%; in the experiment with K-562 leukemia, 82.6%; in the experiment on MALME-3M melanoma, 123%; in the experiment with MDA-MB-231 breast, 116%; with RXF 393 renal it was 98.1%; in the experiment on SF-268 CNS, 105%. For the same compound, the growth was 93.5% in the experiment with SF-295 CNS, 95.6% with SF-539 CNS, 93% in the experiment on UACC-257 melanoma and 102% in the experiment with M14 melanoma.

As to `O=S(=O)(O)C(C(I)I)S(=O)(=O)O`, the growth with DU-145 prostate was 106%; with K-562 leukemia, 105%; in the experiment with MALME-3M melanoma, 107%; in the experiment on MDA-MB-231 breast, 126%; in the experiment on RXF 393 renal it was 104%; with SF-268 CNS it was 100%. Also, the growth in the experiment with SF-295 CNS is 113%; in the experiment on SF-539 CNS, 99.8%; with UACC-257 melanoma, 102%; with M14 melanoma, 109%.

As for `CCC(=O)Oc1ccc2ccccc2c1`, the growth was 113% in the experiment with DU-145 prostate; 107% with K-562 leukemia; 93.7% in the experiment on MALME-3M melanoma; 90.2% in the experiment on MDA-MB-231 breast; 105% in the experiment on RXF 393 renal; 97.5% in the experiment with SF-268 CNS. Moreover, the growth in the experiment with SF-295 CNS was 101%; with SF-539 CNS, 96.8%; in the experiment on UACC-257 melanoma, 96.6%; with M14 melanoma, 92.2%.

In the case of `O=C(OC1CCCC1)c1ccccc1Cl`, the growth with DU-145 prostate is 109%; with K-562 leukemia it was 106%; in the experiment on MALME-3M melanoma, 102%; in the experiment on MDA-MB-231 breast, 97.3%; with RXF 393 renal, 112%; in the experiment with SF-268 CNS it was 104%. For the same compound, the growth in the experiment on SF-295 CNS was 100%; in the experiment on SF-539 CNS it was 98.6%; with UACC-257 melanoma it was 109%; in the experiment on M14 melanoma it was 101%.

Consider `COc1ccc2c(Cl)cc(NC(=O)Nc3c(C)cccc3C)nc2c1`, for which the growth with DU-145 prostate is 82.6%; in the experiment on K-562 leukemia, 72.6%; with MALME-3M melanoma, -1.2% (active); in the experiment on MDA-MB-231 breast it was 62.7%; in the experiment on RXF 393 renal it was 36.3%; in the experiment on SF-268 CNS, 81.1%. Besides, the growth was 0.445% (active) with SF-295 CNS, 90.1% in the experiment on SF-539 CNS, 76.8% in the experiment with UACC-257 melanoma and 85.6% with M14 melanoma.

Turning to `CCC(C)C1CCC(O)CC1` (stereo not given), the growth in the experiment with DU-145 prostate is 101%; in the experiment on K-562 leukemia, 99.2%; in the experiment with MALME-3M melanoma, 32.8%; in the experiment with MDA-MB-231 breast, 112%; with RXF 393 renal, 108%; in the experiment with SF-268 CNS, 99.3%. Also, the growth with SF-295 CNS was 105%; in the experiment on SF-539 CNS, 94.8%; with UACC-257 melanoma, 103%; with M14 melanoma it was 99%.

For `C/C(=N\O)c1ccccn1`, the growth in the experiment on DU-145 prostate was 106%; in the experiment on K-562 leukemia, 106%; with MALME-3M melanoma it was 108%; with MDA-MB-231 breast it was 101%; in the experiment with RXF 393 renal, 108%; in the experiment on SF-268 CNS, 96.8%. Moreover, the growth was 102% in the experiment with SF-295 CNS, 103% in the experiment on SF-539 CNS, 86.3% in the experiment on UACC-257 melanoma and 105% in the experiment on M14 melanoma.

Turning to `O=C(NCc1ccccc1)c1cccc([N+](=O)[O-])c1`, the growth is 104% in the experiment with DU-145 prostate; 102% with K-562 leukemia; 90.5% with MALME-3M melanoma; 91.1% with MDA-MB-231 breast; 104% in the experiment with RXF 393 renal; 92.6% in the experiment on SF-268 CNS. In addition, the growth was 104% in the experiment with SF-295 CNS, 102% in the experiment with SF-539 CNS, 88% in the experiment with UACC-257 melanoma and 107% with M14 melanoma.

With `O=Cc1ccc(Cl)c(Cl)c1`, the growth was 94.8% in the experiment with DU-145 prostate; 104% in the experiment on K-562 leukemia; 98.7% with MALME-3M melanoma; 116% in the experiment with MDA-MB-231 breast; 94.3% in the experiment with RXF 393 renal; 101% in the experiment on SF-268 CNS. Also, the growth with SF-295 CNS was 119%; in the experiment on SF-539 CNS, 117%; with UACC-257 melanoma, 96.4%; in the experiment on M14 melanoma it was 102%.

With `CCCCCCCCCCCCCCCCCC(=O)NCCNC(=O)CCCCCCCCCCCCCCCCC`, the growth is 97.5% with DU-145 prostate; 57.4% in the experiment on K-562 leukemia; 93.5% in the experiment on MALME-3M melanoma; 75.3% with MDA-MB-231 breast; 109% with RXF 393 renal; 89.3% with SF-268 CNS. For the same compound, the growth in the experiment on SF-295 CNS was 100%; in the experiment with SF-539 CNS, 96.9%; with UACC-257 melanoma it was 105%; in the experiment with M14 melanoma, 95.6%.

Turning to `CC(C)OCC(CCl)OC(=O)Nc1ccccc1` (stereo not given), the growth was 106% in the experiment with DU-145 prostate; 103% in the experiment with K-562 leukemia; 92.7% in the experiment with MALME-3M melanoma; 94.8% in the experiment on MDA-MB-231 breast; 113% in the experiment on RXF 393 renal; 101% in the experiment on SF-268 CNS. For the same compound, the growth is 108% in the experiment with SF-295 CNS, 98.1% with SF-539 CNS, 102% in the experiment on UACC-257 melanoma and 107% in the experiment with M14 melanoma.

For `O=C(Oc1ccccc1Cl)c1ccc(Cl)cc1Cl`, the growth in the experiment with DU-145 prostate was 110%; in the experiment with K-562 leukemia, 99.6%; with MALME-3M melanoma, 103%; with MDA-MB-231 breast it was 98.3%; in the experiment on RXF 393 renal it was 102%; in the experiment on SF-268 CNS, 105%. The growth with SF-295 CNS was 95.1%; in the experiment on SF-539 CNS it was 95.6%; in the experiment with UACC-257 melanoma, 94.3%; with M14 melanoma it was 98.1%.

As for `COc1cc(OC)c2cc(C(=O)c3ccc(C#N)cc3)c(=O)oc2c1`, the growth is 102% in the experiment with DU-145 prostate; 85.1% in the experiment on K-562 leukemia; 95.7% in the experiment with MALME-3M melanoma; 79.3% with MDA-MB-231 breast; 109% with RXF 393 renal; 88.1% with SF-268 CNS. Further, the growth in the experiment with SF-295 CNS is 97.2%; with SF-539 CNS, 82.5%; with UACC-257 melanoma, 102%; in the experiment with M14 melanoma, 105%.

In the case of `CC1CCC(C(C)(C)[N+](C)(C)C)CC1` (stereo not given), the growth is 102% in the experiment with DU-145 prostate; 116% in the experiment on K-562 leukemia; 96.1% with MALME-3M melanoma; 103% in the experiment on MDA-MB-231 breast; 111% in the experiment on RXF 393 renal; 95.8% in the experiment on SF-268 CNS. In addition, the growth is 101% in the experiment with SF-295 CNS, 96% with SF-539 CNS, 99.6% with UACC-257 melanoma and 98.1% in the experiment on M14 melanoma.
